Data from PubChem BioAssay AID720504 (National Center for Advancing Translational Sciences (NCATS), 2013).
Hit rate of the full screen: of about 360,000 compounds, about 10,000 (2.8%) were called active. Roughly 4% stayed inconclusive and do not appear here. What follows is part of a selection rich in actives, with near analogues and random picks from the rest. Unmarked numbers belong to inactive results. Calls come from the whole dose curve; as a rule, active = well fitted inhibition curve with a large enough effect; inconclusive = small, poorly fitted or top-dose-only effect; inactive = flat fitted curve, though single readings scatter.

Each compound was assayed against Serine/threonine-protein kinase PLK1 (Homo sapiens) (UniProt P53350) (assay: qHTS for Inhibitors of PLK1-PDB (polo-like kinase 1 - polo-box domain): Primary Screen). Details: Plk1 PBD binding of FITC phosphopeptide, fluorescence polarization.
% is set by controls: 0 for no effect and ±100 for the full control effect; potency is the fitted concentration of half-maximal effect.
Note: nearly all actives have a fitted effect of over 65% in size.
Throughout, for max response, negative = inhibition: series mostly up to about 57 µM.

Sequence of Serine/threonine-protein kinase PLK1 (Homo sapiens) (P53350 whole entry, looked up, the tested form may be a part): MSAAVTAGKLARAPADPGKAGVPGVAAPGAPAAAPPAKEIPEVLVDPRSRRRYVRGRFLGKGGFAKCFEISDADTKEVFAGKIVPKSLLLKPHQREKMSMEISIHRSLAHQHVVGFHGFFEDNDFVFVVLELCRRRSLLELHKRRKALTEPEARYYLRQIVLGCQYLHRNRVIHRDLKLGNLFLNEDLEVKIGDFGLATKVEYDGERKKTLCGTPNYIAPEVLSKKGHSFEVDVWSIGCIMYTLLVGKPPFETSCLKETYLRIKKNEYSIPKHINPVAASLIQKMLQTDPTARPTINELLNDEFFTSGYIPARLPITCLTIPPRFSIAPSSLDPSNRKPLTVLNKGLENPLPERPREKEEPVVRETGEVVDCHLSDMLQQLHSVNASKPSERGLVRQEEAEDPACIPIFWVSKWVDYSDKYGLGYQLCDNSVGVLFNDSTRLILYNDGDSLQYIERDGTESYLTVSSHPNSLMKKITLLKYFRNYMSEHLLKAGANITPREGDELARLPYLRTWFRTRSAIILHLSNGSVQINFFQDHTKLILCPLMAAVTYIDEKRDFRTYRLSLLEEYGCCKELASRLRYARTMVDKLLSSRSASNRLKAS

Row | Structure (SMILES) | max response, negative = inhibition [%] | Potency
1 | O=C(O)CCn1cc(/C=C/C(=O)c2ccc(Cl)cc2)c(-c2cccc(Br)c2)n1 |  | 21.2 µM (active)
2 | C=CCC[C@@H](CCCCC)OC(=O)/C=C/[C@@H](O)[C@H](O)C[C@H](O)CC=C | -3.6 | 
3 | COc1ccc(-c2csc(C(O)c3cccc(Cl)c3)n2)cn1 (stereo not given) | -6.07 | 
4 | Cc1cccc(NC(=O)C(C)SCc2ccccc2)c1 (stereo not given) | -10.4 | 
5 | CC(C)(C)C1CCC(=O)N2CCC[C@]2(c2ccccc2)C1 (stereo not given in full) | -8.62 | 
6 | CCc1nnc(SCc2cccc(F)c2)nc1CC | 1.21 | 
7 | Cc1ccc(S(=O)(=O)N[C@H](CO)C(C)C)cc1 | -4.56 | 
8 | Brc1ccc(C2=CC(c3ccco3)n3ncnc3N2)cc1 (stereo not given) |  | 23.8 µM (active)
9 | CN(Cc1ccc(F)cc1)C(=O)COc1ccc2ccccc2c1 | -5.68 | 
10 | Cc1ccc(C(=O)Nc2nc(N)n(-c3ccccc3)n2)cc1 | -8.25 | 
11 | COCCCNC(=O)CN1CCN(Cc2ccccc2Cl)C1=O | -7.04 | 
12 | CCc1nc2c(OCCOc3ccccc3)cccn2c1N(C)C(=O)c1ccc(OC)cc1 | -8.42 | 
13 | Cc1sc(NC(=O)c2ccc3ncsc3c2)c(C(N)=O)c1C | -11 | 
14 | Nc1ccc(-c2nnc(-c3ccc(-c4ccccc4)cc3)o2)cc1 |  | 13.4 µM (active)
15 | Cc1ccc(-c2cnc(C(O)c3cc(Cl)cc(Cl)c3)[nH]2)cc1 (stereo not given) | 5.64 | 
16 | COCOCCn1cc(CN2CCS(=O)(=O)N(Cc3ccc(-c4ccc(OC)cc4)cc3)C(CC(C)C)C2=O)nn1 (stereo not given) | -17 | 
17 | O=C(CSc1ccccc1)Nc1cccc(S(=O)(=O)N2CCCCC2)c1 | 3.72 | 
18 | CN(Cc1nc2ccccc2s1)C(=O)c1ccc(F)cc1 | -6.86 | 
19 | COCCNC(=S)c1ccc(OC)cc1 |  | 26.7 µM (active)
20 | CCC(C)Sc1nc2c(c(=O)[nH]c(=O)n2C)n1CC(O)COc1cccc2ccccc12 (stereo not given) |  | 18.9 µM (active)
21 | CCCCN(C(C)=O)c1ccc2c(c1)C1CC2CCN1Cc1ccccc1 (stereo not given) | -11 | 
22 | COCCNc1nc(NCc2ccc(NC(C)=O)cc2)c2sccc2n1 | -10.2 | 
23 | Cc1ccc(S(=O)(=O)NCCSc2ccccc2)cc1[N+](=O)[O-] | 1.72 | 
24 | O=C1OCCC1=COCCCCOC=C1CCOC1=O | 1.79 | 
25 | CCN(CC)C(=O)C1=C(C)N(Cc2ccc(C(C)(C)C)cc2)C(=O)C(CC(=O)NCc2cccc3ccccc23)C1 (stereo not given) | -4.44 | 
26 | COCCNC(=O)C1CCCN(Cc2ccccc2Cl)CC1 (stereo not given) | -4.77 | 
27 | CCCC(=O)N1CCC1(C)C(=O)NCc1ccc(SC)cc1 (stereo not given) | 4.65 | 
28 | COc1ccc(CN(C)C(=O)Cc2ccsc2)c(OC)c1OC | -14.4 | 

Row | Structure (SMILES) | max response, negative = inhibition [%] | Potency
29 | CCNC(=O)c1cc2c(c(-c3cccc(-c4cncnc4)c3)n1)[C@H](CCO)N(C(C)=O)C2 | -4.29 | 
30 | Cn1cc(C2OC(=O)c3ccccc32)c2ccccc21 (stereo not given) | -13.8 | 
31 | COc1ccc(S(=O)(=O)NCC(=O)NCc2cc(=O)n(C)c(=O)n2C)cc1F | -15.2 | 
32 | CC(=O)c1ccc(N2Cc3ccccc3C2)cc1 | -10.7 | 
33 | O=C(Nc1n[nH]c(C(F)(F)F)n1)c1cccs1 | -23.4 | 
34 | COC(=O)C1(C(=O)OC)C[C@H](c2ccccc2)N(Cc2ccccc2OC)[C@@H]1c1ccccc1 | -15.2 | 
35 | Cc1nc2ccccc2c(=O)n1CCCn1ccnc1 |  | 21.2 µM (active)
36 | Nc1nc2cc(Cl)ccc2n1N | -1.19 | 
37 | CSc1ccccc1C(=O)NCc1ccccc1 | -11.2 | 
38 | O=C(N/N=C/c1ccc(Cl)cc1)c1nc2ccc([N+](=O)[O-])cc2c(=O)[nH]1 |  | 18.9 µM (active)
39 | CCN1C(=O)C(CC(=O)Nc2cc(C)ccc2C)SC1=Nc1ccc(S(N)(=O)=O)cc1 (stereo not given) | -2.89 | 
40 | COc1cc2c(=O)n(C)c3ccccc3c2cc1OC | -8.91 | 
41 | CCOc1ccc(CCN2C(=S)N([C@@H](CC(C)C)CN3CCC[C@@H]3CN3C(=S)NC[C@@H]3Cc3ccc(O)cc3)C[C@@H]2CC(C)C)cc1 | 5.19 | 
42 | CCOC(=O)c1c(C)[nH]c(C)c1C(=O)COC(=O)/C=C/c1cccc([N+](=O)[O-])c1 | 1.23 | 
43 | O=C(C[n+]1ccccc1)N/N=C/c1ccc(O)cc1 |  | 26.7 µM (active)
44 | Nn1c(SCC(=O)Nc2nccs2)nnc1-c1ccco1 | -17.8 | 
45 | COc1ccc(CC(N)c2csc(NC(=O)NC(c3ccccc3)c3ccccc3)n2)cc1 (stereo not given) | -3.78 | 
46 | COc1ccc(C)cc1NC(=O)NCc1ccccn1 | 3.53 | 
47 | CN(Cc1ccccc1)C(=O)CCNC(=O)Cn1cnc2ccccc2c1=O | -6.79 | 
48 | Cc1ccc([C@H]2C[C@H](O)[C@@H](n3cc(COC(=O)c4ccccc4)nn3)CN2C(=O)C2CCCCC2)cc1 | -1.5 | 
49 | NC(Cc1ccc(F)cc1)c1csc(Nc2nncc3ccccc23)n1 (stereo not given) | -1.72 | 
50 | Cc1ccc(-c2cnc(C(O)c3cccc(C)c3C)[nH]2)cc1 (stereo not given) | 2.44 | 
51 | O=C(O)CC/C(=C\c1cc2c(cc1Br)OCO2)c1nc2ccccc2s1 |  | 23.8 µM (active)
52 | CC(=O)/C(=N\Nc1ccc(Cl)cc1Cl)Sc1cccc2cccnc12 |  | 4.23 µM (active)
53 | FC(F)(F)Oc1ccccc1C(c1nnnn1C1CCCCC1)N1CCN(C/C=C/c2ccccc2)CC1 (stereo not given) | -10.7 | 
54 | CCC(C(=O)Nc1ccc(C(C)C)cc1)c1ccccc1 (stereo not given) | 2.25 | 
55 | CCCC(=O)N1CCC1(C)C(=O)NS(=O)(=O)c1ccc(Cl)cc1 (stereo not given) | -0.638 | 
